Source: PubChem BioAssay AID488789 (Broad Institute, 2010)
Measured potencies and affinities stand elsewhere. Records with an inconclusive call do not appear. The source made the active and inactive calls.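 Rule for the calls: active = samples whose fitted half-maximal inhibition concentration is no more than ten times the top valid dose tested; inconclusive = flat response between -70 and -30, or invalid curve fit; inactive = flat within 30 of zero, potency above limit, or signal rising.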

target: Trypsin (Sus scrofa) (UniProt P00761); assay: trypsin protease activity blockade – biochemical, quenched peptide fluorescence, cherry-pick, selectivity assay for Rce1 protease inhibitor project, dose response (AID 488789); settings: porcine trypsin, quenched peptide cleavage fluorescence; series mostly up to 10 µM; activity change, negative = inhibition: at the top concentration;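 note: more negative means stronger trypsin inhibition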
Sequence (P00761 whole entry, looked up): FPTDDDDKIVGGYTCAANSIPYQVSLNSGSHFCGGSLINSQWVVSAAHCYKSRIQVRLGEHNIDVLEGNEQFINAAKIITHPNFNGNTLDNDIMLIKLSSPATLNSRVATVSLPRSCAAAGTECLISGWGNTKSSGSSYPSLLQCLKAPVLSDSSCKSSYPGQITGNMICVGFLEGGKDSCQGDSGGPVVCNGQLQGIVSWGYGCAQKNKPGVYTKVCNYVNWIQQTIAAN

Activity change, negative = inhibition, inactive:
CCOc1ccc(N(Cc2ccc(OC)cc2)C(=O)c2ccco2)cc1 13.2%, COCCN1C(=O)/C(=C/c2ccc(Oc3ccc([N+](=O)[O-])cn3)c(OC)c2)SC1=Nc1ccccc1 10.9%, Cc1nc(-c2ccc(Cl)cc2)sc1C1(C)CC(c2ccccc2Br)=NO1 (configuration not stated) 18.1%, NC(=O)[C@@H]1CC2(CC(c3cccc(NC(=O)CC(c4ccccc4)c4ccccc4)c3)=NO2)CN1C(=O)c1ccc(Cl)cc1 (some centres not stated) 9%, COc1cc(-c2nc3ccccn3c2/N=C/c2ccccc2)ccc1O -1.21%, CS(=O)(=O)Cc1ccc(C(=O)N(CCc2ccccc2)Cc2ccccc2)cc1 10.6%, Cc1ccc(-c2csc(N3CCN(c4cc5c(cc4Cl)nc(-c4ccncc4)n5CCOCCO)CC3)n2)cc1 -2.1%, COC(C/C=C/[C@H](O)[C@@H](C)OCc1ccccc1)OC 3.98%, O=C(COC(=O)c1ccccc1Cc1ccccc1)NC1CCS(=O)(=O)C1 (configuration not stated) -2.02%, O=C(CN(C1CCCCC1)C1CCCCC1)N1CCc2ccccc2C1 6.13%, CCn1c(COc2cccc(C)c2)nnc1SCC(=O)NC1CCCC1 11.4%, COc1ccc(C)cc1NC(=O)CN1C(=O)COc2ccc(S(=O)(=O)N3CCOCC3)cc21 5.03%, CN(C)c1cc(O)c(C(=S)Nc2ccccc2)c(N(C)C)c1 -3.16%, COc1cc2c(cc1OC)C(C)=NC1(CCCCC1)C2 -10.1%, Cc1cc(C(=O)N/N=C/c2c3ccccc3cc3ccccc23)n[nH]1 9.63%, O=S(=O)(c1ccc(-c2csc(Nc3ccc(F)cc3)n2)cc1)N1CCCC1 -4.3%, CC(C)c1ccc(/C=C2\SC(=S)N(CCC(=O)NCCCn3ccnc3)C2=O)cc1 26.8%, CCOc1ccc(-c2nc(CCl)cs2)cc1OC -9.87%, COc1ccc2[nH]c(C(=O)NCCCn3ccnc3)cc2c1 10.5%, O=C(C1CCC(=O)N(C2CC2)C1)N1CCN(c2ccccc2Cl)CC1 (configuration not stated) 2.53%, COc1ccc(C2Nc3ccccc3C(=O)N2Cc2ccccc2)cc1COc1ccccn1 (configuration not stated) -12.8%, Cc1ccc(S(=O)(=O)CC(=O)N2CCN(c3ccccc3F)CC2)cc1 12.2%, Nc1nnnn1/N=C/c1ccccc1OCc1ccc(Cl)cc1Cl 0.248%, Cc1c(Cl)c([N+](=O)[O-])nn1CC(=O)N1CCCc2ccccc21 3.75%, Cc1ccc(NC(=O)CCc2ccc(S(=O)(=O)NC3CCCCC3)cc2)cc1 8.43%, Cc1nc(N2CCOCC2)c2cc(-c3ccccc3)sc2n1 7.9%, CC(C)CC(=O)NC(=S)Nc1ccc(S(=O)(=O)Nc2nccs2)cc1 3.91%, O=C(Nc1ccc(N2CCOCC2)c(Cl)c1)c1cc2ccccc2o1 8.34%, COc1ccc(-c2cc(C(=O)N3CCN(c4ccccc4)CC3)c3ccccc3n2)cc1 -3.79%, O=C(CN1CCC(NC(=O)c2ccc(Br)cc2)CC1)NCc1cccs1 5.08%, Cc1ccc(-c2nc(SCC(=O)N(C)C3CCS(=O)(=O)C3)[nH]c2-c2ccc(C)cc2)cc1 (configuration not stated) -6.71%, COc1ccc(C2c3c(ncn(CCCO)c3=N)Oc3ccc4ccccc4c32)cc1 (configuration not stated) 0.00832%, CCO[C@@H]1OC(C(=O)N2CCN(Cc3ccccc3)CC2)=C[C@H](c2ccccc2)[C@H]1CCCO 12.4%, CC(C)c1cccc(OCC(=O)Nc2ccc(S(=O)(=O)Nc3ccccn3)cc2)c1 5.03%, Cc1nc(N2CCOCC2)c2c(C)c(C(=O)Nc3ccccc3C(F)(F)F)sc2n1 -6.97%, CN(C(=O)COC(=O)c1cc([N+](=O)[O-])ccc1Sc1ccccc1)C1CCS(=O)(=O)C1 (configuration not stated) 12.2%, CC1(c2ccc(OCC#N)cc2)C=C(c2ccc(OCC#N)cc2)n2nc(C(F)(F)F)nc2N1 (configuration not stated) 5.89%
